In PubChem BioAssay (NCATS) one finds Potency, activity, negative = cell killing and outcome data, which are given here for 13 compounds.

Test [1] has as its system MKL-1. In words: qHTS assay to identify novel small-molecules to repurpose for Merkel cell carcinoma treatment (AID 1296009). Further: nearly all actives have a fitted effect of over 60% in size. To be noted: MCC and control cell lines, CellTiter-Glo viability, 72 h; series mostly up to 46 µM. The essentials:
(§1)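 Luminescence from CellTiter-Glo, read 10 min after addition at room temperature, reported viability following a 72 hr, 37 degree celsius treatment with NPC or MIPE compounds in titration; values normalized to plate controls.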

Test [2] has as its system MKL-2. Described as above. To be noted: MCC and control cell lines, CellTiter-Glo viability, 72 h; series mostly up to 46 µM. The essentials: as §1
(ATP-based viability assays read luminescence as a measure of living cells.)

For test [3], the system named is UISO. The test is described as above. To be noted: MCC and control cell lines, CellTiter-Glo viability, 72 h; series mostly up to 46 µM. In outline:
as §1

The test system of test [4] is WaGa. The description is as above. To be noted: MCC and control cell lines, CellTiter-Glo viability, 72 h; series mostly up to 46 µM. The essentials:
as §1

In test [5] the test system is C33A. As to the kind of experiment: Primary qHTS to identify gynecologic anti-cancer compounds using libraries of approved drugs and bioactive compounds (AID 1345084). Further: nearly all actives have a fitted effect of over 55% in size. Further: potency means the concentration at half of the fitted maximal effect. To be noted: Gynecologic cancer cell panel viability, ATPlite luminescence, 48 h; series mostly up to 57.5 µM. The essentials:
(§2)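 In this quantitative HTS, cell killing is estimated from loss of ATP-dependent luciferase light. Cells see five compound concentrations over a 48 h exposure.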
For orientation: Quantitative high-throughput screening tests each substance at several concentrations.

For test [6], the system named is CASKI. The description is as above. To be noted: Gynecologic cancer cell panel viability, ATPlite luminescence, 48 h; series mostly up to 57.5 µM. In outline:
as §2

Test [7] concerns Es-2. The test is described as above. To be noted: Gynecologic cancer cell panel viability, ATPlite luminescence, 48 h; series mostly up to 57.5 µM. The essentials:
as §2

Test [8] concerns HeLa. Described as above. The note with it: Gynecologic cancer cell panel viability, ATPlite luminescence, 48 h; series mostly up to 57.5 µM. In outline: as §2
The test system of test [9] is Hek293T. The description is as above. The note with it: Gynecologic cancer cell panel viability, ATPlite luminescence, 48 h, control line for the selectivity index; series mostly up to 57.5 µM. In outline: as §2
Test [10] deals with JEG-3. Described as above. The note with it: Gynecologic cancer cell panel viability, ATPlite luminescence, 48 h; series mostly up to 57.5 µM. The essentials: as §2
In test [11] the test system is OV90. Described as above. The note with it: Gynecologic cancer cell panel viability, ATPlite luminescence, 48 h; series mostly up to 57.5 µM. In outline:
as §2

Test [12] concerns PA-1. Described as above. The note with it: Gynecologic cancer cell panel viability, ATPlite luminescence, 48 h; series mostly up to 57.5 µM. In outline:
as §2

For test [13], the system named is SKOV3. The description is as above. The note with it: Gynecologic cancer cell panel viability, ATPlite luminescence, 48 h; series mostly up to 57.5 µM. The essentials:
as §2

Test [14] relates to Tov-21-G. The description is as above. To be noted: Gynecologic cancer cell panel viability, ATPlite luminescence, 48 h; series mostly up to 57.5 µM. The essentials: as §2
Test [15] deals with Tov112D. The description is as above. To be noted: Gynecologic cancer cell panel viability, ATPlite luminescence, 48 h; series mostly up to 57.5 µM. The essentials: as §2
A short description of test [16]: Drug repurposing screens with cells derived from glioblastoma tumor samples (AID 1345199). Further: nearly all actives have a fitted effect of over 40% in size. The note with it: GBM patient neurospheres viability, ATP luminescence, 48 h. The essentials:
(§3)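 Primary testing used CD133+ neurospheres from four GBM patients, seven concentrations, 48 h exposure and ATP-based viability; confirmation added three slower-growing patient lines.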

In test [17] the test system is NIH3T3. As to the kind of experiment: qHTS assay to identify novel small-molecules to repurpose for Merkel cell carcinoma treatment (AID 1296009). Further: nearly all actives have a fitted effect of over 60% in size. The note with it: MCC and control cell lines, CellTiter-Glo viability, 72 h; at 44.8 µM (top of the series) unless noted. In outline: as §1
Test [18] deals with CAOV3. As to the kind of experiment: Primary qHTS to identify gynecologic anti-cancer compounds using libraries of approved drugs and bioactive compounds (AID 1345084). Further: nearly all actives have a fitted effect of over 55% in size. Further: potency means the concentration at half of the fitted maximal effect. The note with it: Gynecologic cancer cell panel viability, ATPlite luminescence, 48 h; series mostly up to 57.5 µM. The essentials:
as §2

Test [19] concerns astro. As to the kind of experiment: Drug repurposing screens with cells derived from glioblastoma tumor samples (AID 1345199). Further: nearly all actives have a fitted effect of over 40% in size. To be noted: viability, ATP luminescence, 48 h; series mostly up to 45.9 µM. The essentials:
as §3

Test [20] concerns MCC-26. As to the kind of experiment: qHTS assay to identify novel small-molecules to repurpose for Merkel cell carcinoma treatment (AID 1296009). Further: nearly all actives have a fitted effect of over 60% in size. To be noted: MCC and control cell lines, CellTiter-Glo viability, 72 h; series mostly up to 46 µM. The essentials: as §1
Where [21] appears, read: at 45.9 µM (top of the series), tumour line B.
Where [22] appears, read: at 45.9 µM (top of the series), tumour line D.
Where [23] appears, read: at 46.1 µM (top of the series), tumour line C.
The mark [24] stands for this setting: at 46 µM (top of the series), tumour line A.

The structures appear in SMILES notation. Results filed as inconclusive are left out. A number with no mark means an inactive call. Calls of active or inactive are those of the source. The call rests on the fitted dose curve; in most records, active means well fitted curve in the direction sought with a large enough effect; inconclusive means small, poorly fitted or top-dose-only effect, or another doubt; inactive means no such curve, though single readings can be large; an effect the other way counts as inactive or inconclusive.
On the % scale 0 is the no-effect control and ±100 the full control effect.

Turning to `O=C(/C=C/c1ccccc1)NCCO`, the Potency entry in test [1], in test [2], in test [3], in test [4], in test [5] and in test [6] was “inactive” throughout. The Potency result in [7], in [8], in test [9], in test [10], in [11] and in test [12] was “inactive” throughout. For the same compound, the Potency entry in test [13], in test [14] and in test [15] was “inactive” throughout. In addition, the values for the activity, negative = cell killing in [16] (setting [21]), in test [16] (setting [22]) and in test [16] (setting [23]) were -16.2%, -5.87% and -18.2%, respectively.
As for `CCOc1ccc2nc(S(N)(=O)=O)sc2c1`, the Potency result in [1], in [2], in test [4], in [5], in [18] and in [6] was “inactive” each time. Further, the Potency result in test [7], in [8], in [9], in test [10], in [11] and in test [12] was “inactive” throughout. For the same compound, the Potency result in test [14], in test [15] and in test [19] was “inactive” in each case. The compound was classed as inactive in test [17]. The activity, negative = cell killing in test [16] (setting [21]) was -0.995%; in [16] (setting [22]), -17.7%; in test [16] (setting [23]), 1.48%.
On to `O=C(O)Cc1ccc2c(c1)C(=O)c1ccccc1CO2`, for which the Potency entry in [1], in test [2], in [3], in [4], in test [5] and in test [18] was “inactive” each time. In addition, the Potency entry in test [6], in test [7], in [8], in [9], in [10] and in [11] was “inactive” throughout. Besides, the Potency result in test [12], in test [13], in test [14] and in [15] was “inactive” throughout. Further, the outcome in test [17] was inactive.
For `COc1cc2c3cc1Oc1cc(ccc1O)C[C@@H]1c4c(cc(OC)c(O)c4Oc4ccc(cc4)C[C@@H]3N(C)CC2)CC[N+]1(C)C`, the Potency entry in test [1], in test [2], in test [3], in test [4], in [5] and in test [6] was “inactive” throughout. The Potency result in test [7], in test [8], in [9], in [10], in test [11] and in test [12] was “inactive” throughout. Further, the Potency entry in [13], in test [14], in test [15] and in [19] was “inactive” throughout. In addition, the figures for the activity, negative = cell killing in test [16] (setting [21]), in test [16] (setting [22]) and in test [16] (setting [23]) were 1%, -8.25% and 7.69%, respectively.
For the compound `Clc1ccccc1-c1nc(-c2ccncc2)no1`, the Potency result in test [1], in test [2], in test [3], in test [4], in test [5] and in test [18] was “inactive” each time. The Potency is 28.2 µM (active) in test [8] and 22.4 µM (active) in [13].
For the compound `CC(C)(C)c1nnc(NS(=O)(=O)c2ccc(N)cc2)s1`, the Potency result in test [1], in [2], in test [3], in test [4], in test [5] and in test [18] was “inactive” throughout. For the same compound, the Potency entry in test [6], in test [7], in [8], in [9], in [10] and in test [11] was “inactive” throughout. In addition, the Potency entry in [12], in [13], in test [14] and in test [15] was “inactive” each time.
On to `CCC1C(=O)OCC1Cc1cncn1C` (stereo not given), for which the Potency entry in test [1], in test [2], in test [3], in test [4], in [5] and in test [6] was “inactive” throughout. In addition, the Potency result in test [7], in [8], in test [9], in test [10], in test [11] and in test [12] was “inactive” throughout. For the same compound, the Potency entry in test [13], in [14] and in test [15] was “inactive” each time. The activity, negative = cell killing in test [16] (setting [21]) was -2.95%; in test [16] (setting [22]), -8.25%; in test [16] (setting [24]), -25.3%; in test [16] (setting [23]) it was -11.8%.
In the case of `Nc1ccc(O)c([N+](=O)[O-])c1`, the Potency result in [20], in test [5], in [18], in test [6], in [7] and in [8] was “inactive” each time. In addition, the Potency result in test [9], in test [10], in test [12], in test [13], in [14] and in test [15] was “inactive” throughout.
For `CC(C(=O)O)c1ccc2c(c1)[nH]c1ccc(Cl)cc12` (stereo not given), the Potency entry in [1], in [2], in [3], in test [4], in test [5] and in test [6] was “inactive” each time. The Potency result in test [7], in test [8], in test [9], in test [10], in test [11] and in [12] was “inactive” each time. The Potency entry in test [13], in test [14] and in [15] was “inactive” throughout. The activity, negative = cell killing is -6.45% in test [16] (setting [21]), -15.7% in test [16] (setting [22]), -16.3% in test [16] (setting [24]) and -19.6% in test [16] (setting [23]).
As to `c1ccc2sc(SN3CCOCC3)nc2c1`, the Potency entry in test [1], in test [2], in test [3], in test [4], in test [5] and in test [18] was “inactive” each time. The Potency result in test [6], in test [7], in [8], in [9], in test [10] and in [11] was “inactive” throughout. Also, the Potency entry in test [12], in test [14] and in test [15] was “inactive” each time. Moreover, the activity, negative = cell killing was -16.5% in test [16] (setting [21]), -19.8% in test [16] (setting [22]) and -23.9% in test [16] (setting [23]).
In the case of `O=C(O)/C=C\C(=O)O`, the Potency result in [1], in test [2], in test [3], in [4], in [5] and in test [18] was “inactive” each time. Besides, the Potency result in test [6], in test [7], in test [8], in test [9], in [10] and in test [11] was “inactive” each time. Moreover, the Potency result in test [12], in [13], in [14] and in test [15] was “inactive” each time.
With `CC1(C)S[C@@H]2[C@H](NC(=O)[C@H](N)c3ccccc3)C(=O)N2[C@H]1C(=O)O`, the Potency entry in [1], in [2], in [3], in test [4], in [5] and in [18] was “inactive” throughout. Besides, the Potency entry in test [6], in test [7], in test [8], in test [9], in test [10] and in test [11] was “inactive” in each case. Also, the Potency entry in test [12], in [13], in test [14] and in test [15] was “inactive” in each case. Besides, the activity, negative = cell killing is -7.71% in test [16] (setting [21]), 10.7% in test [16] (setting [22]) and 12.5% in test [16] (setting [23]).
Turning to `Nc1c(CC(=O)O)cccc1C(=O)c1ccc(Br)cc1`, the Potency result in test [1], in test [2], in test [3], in [4], in [5] and in [18] was “inactive” in each case. The Potency result in test [6], in test [7], in [8], in test [9], in test [10] and in [11] was “inactive” in each case. For the same compound, the Potency entry in test [12], in test [13], in test [14] and in test [15] was “inactive” throughout. For the same compound, the activity, negative = cell killing in test [16] (setting [21]) is -6.17%; in test [16] (setting [22]) it was -6.69%; in test [16] (setting [24]), -19.8%; in test [16] (setting [23]) it was 10.2%.
